The text below walks through data of PubChem BioAssay (NCATS).

Values joined by “and” are separate entries in the source; they are usually repeats but may differ in a detail not shown here. Identical values can stand only once. Inconclusive results are not listed. Active and inactive are the calls of the source. Unless noted, the call rests on the fitted dose curve; in most records, active means well fitted curve in the direction sought with a large enough effect; inconclusive means small, poorly fitted or top-dose-only effect, or another doubt; inactive means no such curve, though single readings can be large; an effect the other way counts as inactive or inconclusive.

The nature of assay [1]: Cell Viability - H-4-II-E (AID 543).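 Further: cells exposed to compound for 40 hours; on the % scale 0 is the no-effect control and ±100 the full control effect; nearly all actives have a fitted effect of over 35% in size.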 Summed up:
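CellTiter-Glo luminescence (intracellular ATP) measured after 40 h compound exposure at 37 °C in H-4-II-E rat hepatoma cells seeded at 1500/well. Values are AC50s fitted with the standard Hill equation.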

Assay [2] in a line: Cell Viability - SH-SY5Y (AID 544).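 Further: cells exposed to compound for 40 hours; nearly all actives have a fitted effect of over 55% in size.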 The note with it: SH-SY5Y neuroblastoma cell viability; viability change, negative = cytotoxic: at 92.2 µM (top of the series). Summed up:
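Cytotoxicity measured via ATP-dependent luciferase luminescence (CellTiter-Glo) following 40 h, 37 °C exposure of 1500 SH-SY5Y cells per well. Concentration-response data were fitted with the standard Hill equation to give AC50.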

A short description of assay [3]: Cellular Toxicity (caspase-3) Jurkat (AID 655).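 Further: cells exposed to compound for 16 h at 37 °C before reading.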 The note with it: Jurkat caspase-3 activation, luminescence; caspase-3 activation: at 92.2 µM (top of the series), DMSO = 0%, tamoxifen = 100%. The essentials:
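Jurkat cells (5000/well) in complete medium exposed 16 h at 37 C; caspase-3/7 activity read by Caspase-Glo luminescence after 20 min at room temperature. Normalized to DMSO and 100 uM tamoxifen; AC50 from Hill fits.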

A short description of assay [4]: Cell Viability - LYMP2-001 (AID 921).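 Further: 0% = DMSO only and full inhibition = tetraoctylammonium bromide control wells; nearly all actives have a fitted effect of over 70% in size.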 Summed up: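 Human lymphoblastoid LYMP2-001 cells, 2500 per well, in complete medium, treated 24 h at 37 C. Viability from cellular ATP by CellTiter-Glo luminescence; AC50 from Hill-equation fits of qHTS concentration-response.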
A short description of assay [5]: MultiTox-Fluor Cytotoxicity Assay - LYMP1-003 - Live Cells (AID 962).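 Further: cells exposed to compound for 16 hours at 37 °C; 0% = DMSO only and full loss = 92 µM tetraoctylammonium bromide; cytotoxic hits lower the live-cell protease signal.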 Summed up:
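Live-cell protease activity (GF-AFC substrate, 405/510 nm, 60 min at room temperature) after 16 h, 37 C compound exposure of human lymphoblastoid LYMP1-003 cells; concentration-response fitted to the Hill equation for AC50.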

A short description of assay [6]: Cell Viability - LYMP2-004 (AID 966).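 Further: plate controls were DMSO only for no effect and tetraoctylammonium bromide control for full effect; nearly all actives have a fitted effect of over 65% in size.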 The essentials:
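AC50 values come from Hill modelling of concentration-dependent loss of intracellular ATP, measured by CellTiter-Glo luminescence. Human LYMP2-004 lymphoblastoid cells (2500/well) were exposed to compound for 24 h at 37 C.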

A short description of assay [7]: Cell Viability - LYMP2-015 (AID 971).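 Further: 0% = DMSO only and full effect = 92 µM tetraoctylammonium bromide; nearly all actives have a fitted effect of over 55% in size.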 The essentials:
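Cytotoxicity readout: decrease in intracellular ATP (CellTiter-Glo luminescence) in 2500 LYMP2-015 lymphoblastoid cells/well after 24 h compound exposure at 37 C. Concentration-response data fitted with the standard Hill equation to give AC50.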

Assay [8] in a line: Cell Viability - LYMP2-019 (AID 973).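 Further: 0% = DMSO alone and full effect = 92 µM tetraoctylammonium bromide; nearly all actives have a fitted effect of over 55% in size.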 The essentials:
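AC50 values come from Hill-equation fits of luminescent intracellular ATP (CellTiter-Glo, 30 min, room temperature) following 24 h compound exposure at 37 C. Cells: LYMP2-019 lymphoblastoid line, 2500 per well, in complete culture medium.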

A short description of assay [9]: Cell Viability - LYMP2-021 (AID 974). Further: on the % scale 0 is the no-effect control and ±100 the full control effect; nearly all actives have a fitted effect of over 55% in size. Summed up:
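AC50 values come from Hill-equation fits to CellTiter-Glo luminescence (ATP content), read after 24 hour compound exposure at 37 C of 2500 LYMP2-021 lymphoblastoid cells/well; tetraoctylammonium bromide as positive control.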

Assay [10] in a line: Cell Viability - LYMP2-025 (AID 976).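 Further: plate controls were DMSO only for no effect and tetraoctylammonium bromide control for full effect.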 The essentials: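 Cytotoxicity read as loss of intracellular ATP (luciferase luminescence) after 24 h compound treatment at 37 C. Uses LYMP2-025 lymphoblastoid cells in 1536-well format; Hill-equation modelling gives AC50; tetraoctylammonium bromide as positive control.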
Assay [11] in a line: Cell Viability - LYMP2-006 (AID 978). Further: on the % scale 0 is the no-effect control and ±100 the full control effect; nearly all actives have a fitted effect of over 60% in size. Summed up:
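Human lymphoblastoid cells (LYMP2-006), 2500/well in complete medium, were treated with compound for 24 hr at 37 C. Cellular ATP was read by CellTiter-Glo luminescence after 30 min, and AC50 values came from Hill-equation fits of concentration-response data.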

Assay [12] in a line: Cell Viability - LYMP2-007 (AID 979).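 Further: cells exposed to compound for 24 h before reading; 0% = DMSO only and the negative end = 92 µM tetraoctylammonium bromide; nearly all actives have a fitted effect of over 60% in size.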 The essentials: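 AC50 values come from Hill-equation fits of luminescent intracellular ATP (CellTiter-Glo, 30 min, room temperature) following 24 h compound exposure at 37 C. Cells: LYMP2-007 lymphoblastoid line, 2500 per well, in complete culture medium.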
A short description of assay [13]: Cell Viability - LYMP2-014 (AID 983).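 Further: plate controls were DMSO only for no effect and 92 µM tetraoctylammonium bromide for full effect; nearly all actives have a fitted effect of over 50% in size.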 The essentials: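 Intracellular ATP loss, read by luciferase luminescence, measures acute cytotoxicity after 24 h compound exposure of lymphoblastoid LYMP2-014 cells (2500/well, 37 C). Concentration-response data fitted to the Hill equation for AC50.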
Assay [14] in a line: Cell Viability - LYMP2-018 (AID 985).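 Further: plate controls were DMSO only for no effect and tetraoctylammonium bromide at 92 µM for full effect; nearly all actives have a fitted effect of over 50% in size.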 Summed up: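 Viability read as CellTiter-Glo luminescence (cellular ATP) after 24 hr compound exposure at 37 C of 2500 LYMP2-018 lymphoblastoid cells/well, pre-plated 5 hr. Hill-equation modelling gave AC50.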
Assay [15] can be described thus: Cell Viability - LYMP2-020 (AID 986). Summed up: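 Cytotoxicity in qHTS format: luminescent ATP readout from CellTiter-Glo after 24 h compound exposure at 37 C in complete medium. LYMP2-020 lymphoblastoid cells were seeded at 2500/well; concentration-response data fitted to the Hill equation for AC50.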
Assay [16] in a line: Cell Viability - LYMP2-022 (AID 987). Summed up:
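Cytotoxicity read as decreased cellular ATP (CellTiter-Glo luminescence, 30 min room temperature) after 24 hours compound exposure of 2500 lymphoblastoid LYMP2-022 cells/well at 37 C. Concentration-response data fitted with standard Hill equation for AC50.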

Assay [17] in a line: Cell Viability - LYMP2-026 (AID 989). Further: on the % scale 0 is the no-effect control and ±100 the full control effect; nearly all actives have a fitted effect of over 50% in size. Summed up:
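Cytotoxicity read as ATP-dependent luminescence (CellTiter-Glo, 30 min room temperature) after 24 h compound treatment at 37 C. LYMP2-026 lymphoblastoid line seeded at 2500 cells/well; AC50 derived by standard Hill equation.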

Assay [18] is described as follows: Cell Viability - LYMP1-002 - Assay at 40 hr (AID 994).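 Further: 0% = DMSO only and full inhibition = 92 µM tetraoctylammonium bromide; nearly all actives have a fitted effect of over 60% in size.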 Summed up:
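Cytotoxicity was read as loss of cellular ATP (CellTiter-Glo luminescence) after 40 hr compound exposure at 37 C of 2500 LYMP1-002 lymphoblastoid cells per well. Concentration-response data were fitted with the standard Hill equation to give AC50.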

Assay [19] is described as follows: qHTS assay for small molecule agonists of retinoid X receptor alpha signaling (AID 588544). To be noted: HEK293T RXRa-UAS-bla, beta-lactamase reporter, 18 h; 530 nm emission. (In qHTS, concentration-response curves come from the screen itself.)
Assay [20] is described as follows: qHTS assay for small molecule antagonists of the retinoid-related orphan receptor gamma (ROR-gamma) signaling pathway - cell viability counter screen (AID 720652; active means well fitted curve in the direction sought with a large enough effect in the repeat runs; an effect the other way counts as inactive or inconclusive;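 further: compound exposure lasted 16 hr before ATP read; on the % scale 0 is the no-effect control and ±100 the full control effect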). Summed up: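 Cytotoxicity counter screen: intracellular ATP (CellTiter-Glo luminescence) measured in the doxycycline-induced CHO RORE-luciferase reporter line after 16 hr compound exposure at 37 C, 5% CO2.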

Consider `C=C(Cl)CCl`, for which the Potency result in assay [1], in assay [2], in assay [4], in assay [6], in assay [7] and in assay [8] was “inactive” throughout. Further, the Potency result in assay [9], in [10], in [11], in assay [12], in [13] and in assay [14] was “inactive” each time. Further, the Potency result in [15], in assay [16], in assay [17], in assay [18] and in [20] was “inactive” each time. Further, the caspase-3 activation in [3] was 1.48% (inactive). For the same compound, the compound was classed as inactive in assay [5]. Also, the max response in assay [19] was -8.31%.

Consider `ClC(Cl)c1ccccc1`, for which the Potency entry in [1], in assay [2], in [4], in assay [6], in assay [7] and in assay [8] was “inactive” in each case. Moreover, the Potency result in assay [9], in assay [10], in [11], in assay [12], in assay [13] and in [14] was “inactive” in each case. Besides, the Potency result in assay [15], in [16], in [17], in [18] and in assay [20] was “inactive” in each case. The caspase-3 activation in assay [3] was 2.34% (inactive). Further, in assay [5], the compound was classed as inactive. Also, the max response in assay [19] amounted to 1.37%.

For the compound `ClCCBr`, the Potency result in assay [1], in [2], in assay [4], in assay [6], in [7] and in [8] was “inactive” throughout. For the same compound, the Potency entry in assay [9], in assay [10], in assay [11], in assay [12], in assay [13] and in [14] was “inactive” each time. Besides, the Potency entry in [15], in [16], in [17], in assay [18] and in [20] was “inactive” in each case. The caspase-3 activation in [3] is 0.239% (inactive). The compound was classed as inactive in assay [5]. For the same compound, in [19], the max response was -16.9%.

Consider `CC(C)[C@]12CC(=O)[C@H](C)[C@H]1C2`, for which the Potency entry in assay [1], in assay [2], in assay [4], in [6], in [7] and in assay [8] was “inactive” in each case. Further, the Potency entry in [9], in [10], in [11], in [12], in assay [13] and in assay [14] was “inactive” in each case. The Potency entry in [15], in [16], in assay [17], in [18] and in assay [20] was “inactive” in each case. In assay [3], the caspase-3 activation is 0.322% (inactive). In addition, the compound was classed as inactive in assay [5]. Also, in assay [19], the max response is -6.67% and -9.54%.

Turning to `CCC(Cl)[N+](=O)[O-]` (stereo not given), the Potency result in assay [1], in [2], in assay [4], in assay [6], in assay [7] and in assay [8] was “inactive” in each case. The Potency entry in [9], in assay [10], in assay [11], in assay [12], in [13] and in assay [14] was “inactive” throughout. The Potency entry in assay [15], in assay [16], in [17], in assay [18] and in [20] was “inactive” each time. The caspase-3 activation in [3] was 1.33% (inactive). Also, the compound was classed as inactive in [5]. Moreover, the max response in assay [19] is -8.6%.

On to `ClC(Cl)C(Cl)Cl`, for which the Potency entry in assay [1], in assay [2], in [4], in [6], in [7] and in assay [8] was “inactive” in each case. For the same compound, the Potency result in [9], in assay [10], in [11], in [12], in assay [13] and in [14] was “inactive” in each case. Also, the Potency entry in [15], in assay [16], in [17], in assay [18] and in [20] was “inactive” each time. For the same compound, in assay [3], the caspase-3 activation was 1.02% (inactive). For the same compound, the call in [5] was inactive. In addition, the max response in assay [19] is -4.19%.

Take `Oc1cccc(Cl)c1`: the Potency result in assay [1], in assay [2], in assay [4], in assay [6], in [7] and in assay [8] was “inactive” in each case. The Potency result in assay [9], in assay [10], in assay [11], in assay [12], in assay [13] and in [14] was “inactive” each time. Moreover, the Potency result in assay [15], in [16], in assay [17], in assay [18] and in assay [20] was “inactive” throughout. For the same compound, the caspase-3 activation in [3] is 0.0873% (inactive). In addition, the compound was called inactive in [5]. Moreover, the max response in [19] is -0.644%.
